# Compounds with a hit are over-represented: about 4% of the library has one in this group of screens.
# Beta cell apopt: beta cell apoptosis inhibition; INS-1E cytokine-induced death, ATP luminescence, 48 h; percent of positive-control rescue, neutral wells zero; protection from apoptosis, % (no concentration beside the values); 0.8% of 300,000 active;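 active = Every replicate reaches about 75%, or at least half do and their mean reaches it too, limit read from the data; inconclusive = At least half of replicates reach the limit but their mean does not; inactive = Under half of replicates reach the limit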;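 note: higher means more ATP so stronger rescue from cytokine killing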
# Mdm2-MdmX inh: disrupts the human Mdm2-MdmX interaction | O15151+Q00987 | SaOS-2 split-luciferase Mdm2/MdmX complementation, luminescence | inhibition, % at 8 µM | 3% of 330,000 active;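 active = inhibition of at least 50% at 8 µM in the primary screen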
# PAX8 reporter: inhibitors of PAX8 transcriptional activity in RMG-I cells. 1.2% of 360,000 active. inhibition, % at 12.6 µM. RMG-I TPO-luciferase reporter, SteadyGlo, 24 h. AID 652154;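 active = mean replicate inhibition at least 60% with every replicate also reaching 60%; inconclusive = only one of the two criteria is met; inactive = mean below 60% and not all replicates reaching 60%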;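 note: luciferase light reporting Pax8 driven TPO promoter activity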
# Gli-Sufu block: Gli-Sufu pathway antagonism; Sufu-KO-LIGHT fibroblasts, Gli luciferase reporter luminescence; inhibition, % at 5 µM; 0.74% of 340,000 active;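 active = inhibition above about 55%, limit read from the data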
# CSC inhib: blocks cancer stem cells. AID 2717. cancer stem cell-like cells viability, luminescence. 1.1% of 300,000 active. inhibition, % at 7.5 µM; in the data active = inhibition above about 75%; inconclusive = no clear call, values can overlap the other calls; tested in HMLE shEcad cells
# Shn3 3UTR inh: Schnurri-3 reporter inhibition in Clone20 osteoblasts; Clone20 osteoblast Shn3 3'UTR firefly luciferase, 24 h; inhibition, % at 12.5 µM; 0.52% of 360,000 active; AID 588674;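 active = mean inhibition of at least 75% with every replicate also reaching 75%; inconclusive = mean inhibition at least 75% but some replicate below; inactive = mean inhibition below 75%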
# Mdm2 MdmX conf: confirmation of human Mdm2/MdmX interaction inhibitors; shares compounds with Mdm2-MdmX inh; Mdm2-MdmX binding, luminescent assay; inhibition, % at 8 µM; 55% of 10,000 active; AID 489028; in the data active = inhibition above about 40%
# Full FLuc ctr: full-length luciferase inhibition in Mdm2/MdmX counter-screen; shares compounds with Mdm2-MdmX inh; SaOS-2 full-length luciferase counterscreen, luminescence; 77% of 6,200 active; inhibition, % at 8 µM;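 active = mean inhibition at 8 µM reaching about 37%, which flags the compound as non-specific, limit read from the data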;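 note: p53-null SaOS-2 cells with luciferase driven by a doxycycline-inducible promoter; compound on cells about two nights before reading with doxycycline added after day one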
# A number is an active result; i = inactive; ? = inconclusive; nt = not tested or not shown.
SMILES,Beta cell apopt,Mdm2-MdmX inh,PAX8 reporter,Gli-Sufu block,CSC inhib,Shn3 3UTR inh,Mdm2 MdmX conf,Full FLuc ctr
CCc1ccc(NC(=O)c2ccc(F)c(S(=O)(=O)NCC3COc4ccccc4O3)c2)cc1 (stereo not given),i,56,i,i,i,i,40,55
Cc1ccc(NC(=O)c2c(C)noc2-c2snnc2C)cc1,i,i,i,i,i,i,nt,nt
C[C@@H]1CN([C@@H](C)CO)S(=O)(=O)c2ccc(C#CCN(C)C)cc2O[C@H]1CN(C)Cc1ccccc1,nt,nt,i,nt,nt,nt,nt,nt
O=C(CCCN1C(=O)/C(=C/c2ccccc2Cl)SC1=S)NNC(=O)c1ccncc1,i,i,i,i,i,i,nt,nt
COc1ccc(N2CCN(Cc3nc4scc(-c5ccccc5)c4c(=O)[nH]3)CC2)cc1,i,i,i,i,i,i,nt,nt
COc1ccc(-c2nc3ccccc3n2Cc2ccc(C)cc2)cc1,i,i,nt,i,i,i,nt,nt
Cn1cc(/C=C2/SC(=O)N(CC(=O)Nc3ccc4c(c3)OCO4)C2=O)c2ccccc21,i,64.2,nt,i,i,i,i,nt
Cc1ccc(Nc2cc(C)nn2-c2nc(C)cc(=O)[nH]2)cc1,98,98,nt,92,93,i,100,i
CN(C)C(=O)c1cccc(-c2ccc([C@@H]3[C@H](CO)N4C(=O)CN(C(=O)C5CC5)C[C@@H]34)cc2)c1,nt,nt,i,nt,nt,nt,nt,nt
COc1ccc(Cc2nnc(N/N=C/c3ccc(O)cc3O)[nH]c2=O)cc1OC,i,56,i,i,91,i,44,50
C[C@@H]1CN([C@H](C)CO)C(=O)c2cccc(NC(=O)Nc3cccc4ccccc34)c2O[C@@H]1CN(C)C(=O)Nc1ccc(C(F)(F)F)cc1,nt,nt,i,nt,nt,nt,nt,nt
C[C@H](CO)N1C[C@H](C)[C@@H](CN(C)Cc2ccc(Cl)c(Cl)c2)Oc2c(NC(=O)c3cnccn3)cccc2C1=O,nt,nt,i,nt,nt,nt,nt,nt
CCN(CC)c1ccc(/C=N/NC(=S)NCc2ccccc2)c(O)c1,83,60,i,i,i,i,44,44
CC1CCN(C(=O)CN2C(=O)c3ccccc3S2(=O)=O)CC1,nt,53.6,i,i,i,i,i,nt
C#CCN([C@H](/C=C/C1CC1)[C@@H](O)Cc1ccccc1)[C@@H]1C(=O)N2[C@@H]1SC(C)(C)[C@@H]2C(=O)OC,nt,nt,i,nt,nt,nt,nt,nt
CCC(=NCCc1c(C)[nH]c2ccc(C)cc12)C1=C(O)CC(c2ccccc2)CC1=O (stereo not given),i,67,i,i,i,i,61,70
O=C(NCc1ccc(F)cc1)C(=O)Nc1nc(C23CC4CC(CC(C4)C2)C3)cs1,i,59,i,i,75,i,i,nt
C(=N\Nc1nc(-c2ccccn2)nc2ccccc12)/c1ccccc1,91.6,79.6,nt,nt,82.8,nt,88.5,i
O=C(c1cccc(Cl)c1)N1CCN(c2ccccn2)CC1,i,i,nt,i,i,i,nt,nt
C=CCC[C@H](Cc1ccc(F)cc1)C(=O)OC[C@H](Cc1c[nH]c2ccccc12)NC(=O)[C@H](CC=C)CC(=O)N[C@H](CO)Cc1ccccc1,i,i,i,i,nt,i,nt,nt
CCC(=O)N(C)C[C@@H]1Oc2cc(-c3ccccc3OC)ccc2S(=O)(=O)N([C@@H](C)CO)C[C@@H]1C,nt,nt,i,nt,nt,nt,nt,nt
CCOc1ccccc1NC(=O)c1nc(S(=O)(=O)Cc2ccccc2)ncc1Cl,nt,97,134,i,nt,96,97,i
CCOc1ccc(Nc2oc(-c3cccc(Cl)c3)nc2C#N)cc1,i,51.4,nt,i,i,i,i,nt
O=C(/C=C/c1cccc(C(F)(F)F)c1)Nc1cccc(C(F)(F)F)c1,i,91,nt,i,i,i,i,57
CC(NC(=O)/C(C#N)=C1\N=C(NC(=O)c2ccco2)c2ccccc21)c1ccccc1 (stereo not given),i,67,i,i,i,nt,i,nt
SMILES,Beta cell apopt,Mdm2-MdmX inh,PAX8 reporter,Gli-Sufu block,CSC inhib,Shn3 3UTR inh,Mdm2 MdmX conf,Full FLuc ctr
CCN(CC)c1ccc(C=Nc2ccccc2C)c(O)c1,i,i,i,i,i,i,nt,nt
COc1cccc(NC(=O)CN(C)C(=O)c2cc(-c3ccccc3)nc3ccccc23)c1,i,i,i,i,i,i,nt,nt
CN(C)CCCNc1ncnc2oc(-c3ccccc3)c(-c3ccccc3)c12,i,66,i,i,i,i,i,64
CCCNC(=O)C[C@H]1CC[C@@H]2[C@@H](COc3ccc(NC(=O)c4ccccc4)cc3C(=O)N2C)O1,nt,nt,i,nt,nt,nt,nt,nt
Cc1noc(C)c1S(=O)(=O)Nc1ccc2c(c1)CC(=O)N([C@H](C)CO)C[C@H](C)[C@@H](CN(C)CC1CCCCC1)O2,nt,nt,i,nt,nt,nt,nt,nt
CN1Cc2c(N3CCOCC3)nc3sc(C#N)c(N)c3c2CC1(C)C,i,i,i,i,i,i,nt,nt
CC1=C(C(=O)Nc2ccccc2)C(c2ccco2)C(C#N)=C(SCC(=O)Nc2cccc(C)c2C)N1 (stereo not given),i,69.2,nt,i,i,i,42.4,79.3
Cc1cc2cc(C)c(NCCNC(=O)c3ccccc3)nc2cc1C,i,i,i,i,i,i,nt,nt
COc1cc2nc(NC(=O)c3ccc(Cl)cc3)sc(=O)c2cc1OC,i,69,i,i,i,i,i,nt
CCCCOc1ccccc1NC(=O)c1ccco1,i,i,nt,i,i,i,nt,nt
CCN1CCN(c2c(Cl)cccc2NC(=O)c2ccc([N+](=O)[O-])o2)CC1,103.3,54.6,i,nt,i,i,i,nt
COc1ccc(Nc2oc(COc3cccc(C)c3)nc2C#N)cc1,i,62.8,i,i,i,i,48.5,90.5
CCC(=O)Oc1ccc2ccccc2c1CNC(=O)c1ccccc1,i,55,i,i,i,i,i,nt
N#Cc1ccsc1NC(=O)c1cccc([N+](=O)[O-])c1,i,i,i,i,i,i,nt,nt
Cc1ccc(C(=O)O/N=C(\N)c2ccccn2)c(C)c1,i,99,nt,73,i,96,98,51
CCCCN(Cc1ccco1)C(=O)c1cc2c(=O)[nH]c3ccc(C)cc3c2s1,i,84,i,i,i,i,i,i
CCOC(=O)c1c(C)n(-c2ccc(C)cc2)c2ccc(O)c(CN(C)C)c12,i,54.5,i,i,i,i,i,66.1
CC1(C)Cc2ccccc2-c2nnc(-c3ccc4ccccc4n3)n21,i,i,nt,i,i,i,nt,nt
O=C1c2ccccc2C(=O)C1c1nccc2ccccc12,i,67,nt,i,i,i,i,nt

# From PubChem BioAssay
